# PubChem BioAssay AID624429 (Broad Institute, 2012)
# Potency and affinity values are given separately. Activity calls are given as the source filed them.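 How the source made its calls: active means viability loss with a fitted half-maximal dose at or below twice the top valid dose, in every repeat test; inconclusive means repeat tests disagree, or a flat partial loss, or a poor fit; inactive means all tests inactive, including signal rising instead of falling.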
# Assay: SK-MEL-5 parental line viability, dose response, MITF inhibitor project, cell-based, CellTiter-Glo, dry powder, set 6 (AID 624429)
smiles,measurement,value
NC1=C(NS(=O)(=O)c2ccc(Br)s2)C(=O)c2ccccc2C1=O,outcome,inactive
